Test results: PubChem BioAssay AID488977 (Johns Hopkins Ion Channel Center, 2010)
Out of some 310,000 compounds screened, about 1,500 (0.48%) were called active. This is one part of a sample in which actives are shown more often than they occur.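 How the source made its calls: active means initial fluorescence not abnormally high and integrated response B-score, plate-corrected, over 3 SD above library mean; inactive means the rest.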

Biological target: High affinity choline transporter 1 (Homo sapiens) (UniProt Q9GZV3)
Test: CHT positive allosteric modulators, primary screen, cell-based, membrane potential dye, choline EC20 (AID 488977)
Conditions: CHT-expressing cells, at 10 µM; B-score: active compounds read high, LV-AA mutant CHT in HEK293 cells unless noted; outcome: LV-AA mutant CHT in HEK293 cells unless noted

Chain of High affinity choline transporter 1 (Homo sapiens) (Q9GZV3 whole entry, looked up): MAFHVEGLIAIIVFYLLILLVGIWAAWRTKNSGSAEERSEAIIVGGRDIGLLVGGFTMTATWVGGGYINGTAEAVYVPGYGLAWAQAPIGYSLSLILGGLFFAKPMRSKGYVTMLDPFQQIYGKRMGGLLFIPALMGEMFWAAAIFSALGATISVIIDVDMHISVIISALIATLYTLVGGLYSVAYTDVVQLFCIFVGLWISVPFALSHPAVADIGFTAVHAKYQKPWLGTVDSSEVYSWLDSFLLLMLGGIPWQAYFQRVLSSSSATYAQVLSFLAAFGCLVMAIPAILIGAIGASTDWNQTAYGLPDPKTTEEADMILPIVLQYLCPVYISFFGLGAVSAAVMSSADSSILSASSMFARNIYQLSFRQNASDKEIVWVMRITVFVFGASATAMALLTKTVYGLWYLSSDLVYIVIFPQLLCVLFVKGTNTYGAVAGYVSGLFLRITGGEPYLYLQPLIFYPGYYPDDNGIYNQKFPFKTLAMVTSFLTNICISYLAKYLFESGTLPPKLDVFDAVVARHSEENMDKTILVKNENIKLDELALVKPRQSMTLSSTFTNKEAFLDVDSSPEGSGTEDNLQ

For C/C(=N/O)c1ccc2ccc3ccccc3c2c1, which B-score is on record?
The B-score was “inactive”.

For CCCCCn1c(=O)c(C(=O)NCc2ccccc2)c(O)c2ccccc21, which B-score is on record?
Its B-score is “inactive”.

How did the B-score turn out when C=CC12CN(C)[C@@H]3C4CO[C@H](C[C@H]41)[C@]1(C(=O)Nc4ccccc41)[C@@H]32 (stereo not given in full) was run?
Its B-score is “inactive”.

With CNCC(O)c1cc(F)c(OCc2ccccc2)c(OCc2ccccc2)c1F (stereo not given) as the compound, how does the B-score read?
The B-score was “inactive”.

COC(=O)C1=C(c2cc3ccccc3s2)C[C@@H]2CC[C@H]1N2C(=O)NCCO was tested. Which B-score did it give?
The B-score was “inactive”.

How did the B-score turn out when CCN1CCN(c2ccc([N+](=O)[O-])cc2C#N)CC1 was run?
The B-score was “inactive”.

With CC(=O)Nc1ccc(C(=O)C(Cc2ccccc2)N(C)C)cc1 (stereo not given) as the compound, how does the B-score read?
The B-score was “inactive”.

How did the B-score turn out when CCCCn1c(=O)c(C(=O)Nc2ccccc2Cl)c(O)c2ccccc21 was run?
Its B-score is “inactive”.

For CN1CCN(c2cc(N3CCNCC3)ccc2[N+](=O)[O-])CC1, which B-score is on record?
The B-score was 8.44 (active).

With O=C(N/N=C/c1c(O)n(C2CC2)c(=S)[nH]c1=O)c1ccccc1Cl as the compound, how does the outcome read?
The outcome was “inactive [setting not given]”.

How did the B-score turn out when Cc1nc2ccc(N3CCN(C)CC3)cc2nc1C was run?
Its B-score is 6.37 (active).

Which B-score does the source give for COC(=O)C1=C(c2ccccc2)C[C@@H]2CC[C@H]1N2C(=O)N1CCCCC1 here?
The B-score was “inactive”.

How did the B-score turn out when CCCCCn1c(=O)c(C(=O)Nc2c(C)n(C)n(-c3ccccc3)c2=O)c(O)c2ccccc21 was run?
Its B-score is 8.71 (active).

With O=[N+]([O-])c1cnc2ccc3ccccc3c2c1 as the compound, how does the B-score read?
The B-score was “inactive”.

How did the B-score turn out when COC(=O)C1=C(c2cc3ccccc3o2)C[C@@H]2CC[C@H]1N2C(=O)NC1CCCCC1 was run?
The B-score was “inactive”.
